# Source: the supplement of paper PMC4466140
# How the values were obtained:
# Assay in all cases: SPOT peptide array binding signal intensity (averaged, normalized) (arbitrary units (background-subtracted, floor 0; scale differs between SH3 domains)); higher = stronger binding of the SH3 domain to the peptide
# SpBzz1-D2 = biological target: SpBzz1-D2
# Summary of the method: (§1)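 GST-fused SH3 domains from four yeast species were expressed in E. coli BL21(DE3), purified on glutathione Sepharose and incubated at 10 μg/ml overnight at 4°C in TBS-based blocking buffer on cellulose membranes carrying synthetic 15-mer peptides, with cysteines replaced by serines. Bound protein was detected with anti-GST antibody, an HRP anti-mouse secondary and luminol, then imaged and quantified with Genespotter. Binding signal is the normalized, background-subtracted spot intensity averaged over replicates, in arbitrary units that differ between domains.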
# SpCyk3 = biological target: SpCyk3
# Summary of the method: as §1
# SpHof1 = biological target: SpHof1
# Summary of the method: as §1
# SpHof1-2 = biological target: SpHof1-2
# Summary of the method: as §1
# SpHof1-3 = biological target: SpHof1-3
# Summary of the method: as §1
# SpHse1 = biological target: SpHse1
# Summary of the method: as §1
# SpLsb1 = biological target: SpLsb1
# Summary of the method: as §1
# SpLsb4 = biological target: SpLsb4
# Summary of the method: as §1
# SpMyo1 = biological target: SpMyo1
# Summary of the method: as §1
# SpNbp2 = biological target: SpNbp2
# Summary of the method: as §1
# SpPex13 = biological target: SpPex13
# Summary of the method: as §1
# SpRvs167 = biological target: SpRvs167
# Summary of the method: as §1
# SpSla1-D1-D2 = biological target: SpSla1-D1-D2
# Summary of the method: as §1
# SpSla1-D3 = biological target: SpSla1-D3
# Summary of the method: as §1
# AgAbp1 = biological target: AgAbp1
# Summary of the method: as §1
# AgBbc1 = biological target: AgBbc1
# Summary of the method: as §1
# AgBem1-D1 = biological target: AgBem1-D1
# Summary of the method: as §1
# AgBzz1-D1 = biological target: AgBzz1-D1
# Summary of the method: as §1
# AgBzz1-D2 = biological target: AgBzz1-D2
# Summary of the method: as §1
# AgCyk3 = biological target: AgCyk3
# Summary of the method: as §1
# AgFus1 = biological target: AgFus1
# Summary of the method: as §1
# AgHof1 = biological target: AgHof1
# Summary of the method: as §1
# AgHse1 = biological target: AgHse1
# Summary of the method: as §1
# AgLsb1 = biological target: AgLsb1
# Summary of the method: as §1
# AgLsb4 = biological target: AgLsb4
# Summary of the method: as §1
# AgMyo5 = biological target: AgMyo5
# Summary of the method: as §1
# AgNbp2 = biological target: AgNbp2
# Summary of the method: as §1
# AgRvs167 = biological target: AgRvs167
# Summary of the method: as §1
# AgSho1 = biological target: AgSho1
# Summary of the method: as §1
# AgSla1-D1-D2 = biological target: AgSla1-D1-D2
# Summary of the method: as §1
# AgSla1-D3 = biological target: AgSla1-D3
# Summary of the method: as §1
# CaAbp1-D1 = biological target: CaAbp1-D1
# Summary of the method: as §1
# CaAbp1-D2 = biological target: CaAbp1-D2
# Summary of the method: as §1
# CaBbc1 = biological target: CaBbc1
# Summary of the method: as §1
# CaBem1-D1 = biological target: CaBem1-D1
# Summary of the method: as §1
# CaBzz1-D1 = biological target: CaBzz1-D1
# Summary of the method: as §1
# CaBzz1-D2 = biological target: CaBzz1-D2
# Summary of the method: as §1
# CaCyk3 = biological target: CaCyk3
# Summary of the method: as §1
# CaFus1 = biological target: CaFus1
# Summary of the method: as §1
# CaHof1 = biological target: CaHof1
# Summary of the method: as §1
# CaHse1 = biological target: CaHse1
# Summary of the method: as §1
# CaLsb1 = biological target: CaLsb1
# Summary of the method: as §1
# CaLsb4 = biological target: CaLsb4
# Summary of the method: as §1
# CaMyo5 = biological target: CaMyo5
# Summary of the method: as §1
# CaNbp2 = biological target: CaNbp2
# Summary of the method: as §1
# CaRvs167 = biological target: CaRvs167
# Summary of the method: as §1
# CaRvs167-3 = biological target: CaRvs167-3
# Summary of the method: as §1
# CaSho1 = biological target: CaSho1
# Summary of the method: as §1
# CaSla1-D1-D2 = biological target: CaSla1-D1-D2
# Summary of the method: as §1
# CaSla1-D3 = biological target: CaSla1-D3
# Summary of the method: as §1
# ScAbp1 = biological target: ScAbp1
# Summary of the method: as §1
# ScBbc1 = biological target: ScBbc1
# Summary of the method: as §1
# ScBem1-D1 = biological target: ScBem1-D1
# Summary of the method: as §1
# ScBzz1-D1 = biological target: ScBzz1-D1
# Summary of the method: as §1
# ScBzz1-D2 = biological target: ScBzz1-D2
# Summary of the method: as §1
# ScCyk3 = biological target: ScCyk3
# Summary of the method: as §1
# ScFus1 = biological target: ScFus1
# Summary of the method: as §1
# ScHof1 = biological target: ScHof1
# Summary of the method: as §1
# ScHse1 = biological target: ScHse1
# Summary of the method: as §1
# ScLsb1 = biological target: ScLsb1
# Summary of the method: as §1
# ScLsb2 = biological target: ScLsb2
# Summary of the method: as §1
# ScLsb3 = biological target: ScLsb3
# Summary of the method: as §1
# ScLsb4 = biological target: ScLsb4
# Summary of the method: as §1
# ScMyo3 = biological target: ScMyo3
# Summary of the method: as §1
# ScMyo5 = biological target: ScMyo5
# Summary of the method: as §1
# ScNbp2 = biological target: ScNbp2
# Summary of the method: as §1
# ScPex13 = biological target: ScPex13
# Summary of the method: as §1
# ScRvs167 = biological target: ScRvs167
# Summary of the method: as §1
# ScSho1 = biological target: ScSho1
# Summary of the method: as §1
# ScSla1-D1-D2 = biological target: ScSla1-D1-D2
# Summary of the method: as §1
# ScSla1-D3 = biological target: ScSla1-D3
# Summary of the method: as §1
# SpAbp1-D1 = biological target: SpAbp1-D1
# Summary of the method: as §1
# SpBbc1 = biological target: SpBbc1
# Summary of the method: as §1
# SpBzz1-D1 = biological target: SpBzz1-D1
# Summary of the method: as §1
binder,measurement,setting,value
STKKPRPPVKSKPKH,SPOT peptide array binding signal intensity,SpBzz1-D2,2
same,SPOT peptide array binding signal intensity,SpCyk3,≤ 0
same,SPOT peptide array binding signal intensity,SpHof1,11.8
same,SPOT peptide array binding signal intensity,SpHof1-2,3.5
same,SPOT peptide array binding signal intensity,SpHof1-3,274
same,SPOT peptide array binding signal intensity,SpHse1,44.5
same,SPOT peptide array binding signal intensity,SpLsb1,383
same,SPOT peptide array binding signal intensity,SpLsb4,30
same,SPOT peptide array binding signal intensity,SpMyo1,≤ 0
same,SPOT peptide array binding signal intensity,SpNbp2,≤ 0
same,SPOT peptide array binding signal intensity,SpPex13,≤ 0
same,SPOT peptide array binding signal intensity,SpRvs167,≤ 0
same,SPOT peptide array binding signal intensity,SpSla1-D1-D2,8
same,SPOT peptide array binding signal intensity,SpSla1-D3,≤ 0
MARRRLPDRPPNGIG,SPOT peptide array binding signal intensity,AgAbp1,546
same,SPOT peptide array binding signal intensity,AgBbc1,428
same,SPOT peptide array binding signal intensity,AgBem1-D1,143
same,SPOT peptide array binding signal intensity,AgBzz1-D1,55
same,SPOT peptide array binding signal intensity,AgBzz1-D2,95
same,SPOT peptide array binding signal intensity,AgCyk3,16
same,SPOT peptide array binding signal intensity,AgFus1,148
same,SPOT peptide array binding signal intensity,AgHof1,112
same,SPOT peptide array binding signal intensity,AgHse1,216
same,SPOT peptide array binding signal intensity,AgLsb1,158
same,SPOT peptide array binding signal intensity,AgLsb4,2490
same,SPOT peptide array binding signal intensity,AgMyo5,≤ 0
same,SPOT peptide array binding signal intensity,AgNbp2,410
same,SPOT peptide array binding signal intensity,AgRvs167,487
same,SPOT peptide array binding signal intensity,AgSho1,636
same,SPOT peptide array binding signal intensity,AgSla1-D1-D2,179
same,SPOT peptide array binding signal intensity,AgSla1-D3,16.5
same,SPOT peptide array binding signal intensity,CaAbp1-D1,1170
same,SPOT peptide array binding signal intensity,CaAbp1-D2,788
same,SPOT peptide array binding signal intensity,CaBbc1,1100
same,SPOT peptide array binding signal intensity,CaBem1-D1,184
same,SPOT peptide array binding signal intensity,CaBzz1-D1,308
same,SPOT peptide array binding signal intensity,CaBzz1-D2,102
same,SPOT peptide array binding signal intensity,CaCyk3,290
same,SPOT peptide array binding signal intensity,CaFus1,280
same,SPOT peptide array binding signal intensity,CaHof1,5.25
same,SPOT peptide array binding signal intensity,CaHse1,89
same,SPOT peptide array binding signal intensity,CaLsb1,6.75
same,SPOT peptide array binding signal intensity,CaLsb4,2570
same,SPOT peptide array binding signal intensity,CaMyo5,22.5
same,SPOT peptide array binding signal intensity,CaNbp2,1660
same,SPOT peptide array binding signal intensity,CaRvs167,923
same,SPOT peptide array binding signal intensity,CaRvs167-3,25.5
same,SPOT peptide array binding signal intensity,CaSho1,794
same,SPOT peptide array binding signal intensity,CaSla1-D1-D2,1100
same,SPOT peptide array binding signal intensity,CaSla1-D3,138
same,SPOT peptide array binding signal intensity,ScAbp1,135
same,SPOT peptide array binding signal intensity,ScBbc1,126
same,SPOT peptide array binding signal intensity,ScBem1-D1,7
same,SPOT peptide array binding signal intensity,ScBzz1-D1,29
same,SPOT peptide array binding signal intensity,ScBzz1-D2,33
same,SPOT peptide array binding signal intensity,ScCyk3,22.5
same,SPOT peptide array binding signal intensity,ScFus1,61
same,SPOT peptide array binding signal intensity,ScHof1,53.2
same,SPOT peptide array binding signal intensity,ScHse1,241
same,SPOT peptide array binding signal intensity,ScLsb1,434
same,SPOT peptide array binding signal intensity,ScLsb2,176
same,SPOT peptide array binding signal intensity,ScLsb3,3700
same,SPOT peptide array binding signal intensity,ScLsb4,1540
same,SPOT peptide array binding signal intensity,ScMyo3,7
same,SPOT peptide array binding signal intensity,ScMyo5,≤ 0
same,SPOT peptide array binding signal intensity,ScNbp2,523
same,SPOT peptide array binding signal intensity,ScPex13,438
same,SPOT peptide array binding signal intensity,ScRvs167,2820
same,SPOT peptide array binding signal intensity,ScSho1,1560
same,SPOT peptide array binding signal intensity,ScSla1-D1-D2,1290
same,SPOT peptide array binding signal intensity,ScSla1-D3,100
same,SPOT peptide array binding signal intensity,SpAbp1-D1,1340
same,SPOT peptide array binding signal intensity,SpBbc1,43.8
same,SPOT peptide array binding signal intensity,SpBzz1-D1,450
same,SPOT peptide array binding signal intensity,SpBzz1-D2,9
same,SPOT peptide array binding signal intensity,SpCyk3,221
same,SPOT peptide array binding signal intensity,SpHof1,1210
same,SPOT peptide array binding signal intensity,SpHof1-2,1530
same,SPOT peptide array binding signal intensity,SpHof1-3,3040
same,SPOT peptide array binding signal intensity,SpHse1,104
same,SPOT peptide array binding signal intensity,SpLsb1,178
same,SPOT peptide array binding signal intensity,SpLsb4,5420
same,SPOT peptide array binding signal intensity,SpMyo1,52.8
same,SPOT peptide array binding signal intensity,SpNbp2,144
same,SPOT peptide array binding signal intensity,SpPex13,123
same,SPOT peptide array binding signal intensity,SpRvs167,1670
same,SPOT peptide array binding signal intensity,SpSla1-D1-D2,393
same,SPOT peptide array binding signal intensity,SpSla1-D3,23
